# Reference: ChEMBL document CHEMBL4888484, “Replenishing the malaria drug discovery pipeline: Screening and hit evaluation of the MMV Hit Generation Library 1 (HGL1) against asexual blood stage Plasmodium falciparum ,using a nano luciferase reporter read-out” (2022)
# Among all 4,800 compounds or so, about 410 (8.5%) showed an effect of 50% or more. What follows is part of a selection rich in strong results, with near analogues and random picks from the rest.
# Tested on: Plasmodium falciparum
# Assay: Confirmatory screen in NF54 pLDH assay, in single point, at 2uM, 72h
# Assay type: functional, Erythrocyte
# Conditions: timepoint 72 hour
row,SMILES,% Inhibition [%]
1,Cc1cncn1C1CCN(C(=O)C2(Cc3ccccc3)CC3CCC2C3)CC1 (stereo not given),-1
2,O=c1cc(N2CCN(C3CCCC3)CC2)cnn1Cc1ccccc1,-19
3,Cc1ccc(C)c(-n2cnc(=O)n2[C@H]2CCN(C3CC3)C2=O)c1,51
4,CCc1nn(C)cc1CN(Cc1cccc(O)c1)C1CCC(O)CC1 (stereo not given),-8
5,N#Cc1cc(S(=O)(=O)NCCN(C2CC2)S(=O)(=O)c2ccc(Cl)c(C#N)c2)ccc1Cl,86
6,COc1ccc(Cl)cc1S(=O)(=O)c1cnc(N2CCOCC2)nc1N,10
7,Cc1nn(-c2ncc(C(F)(F)F)cc2Cl)c(=O)n1-c1ccc(OCc2ccccc2)cc1,-12
8,C[C@H]1C[C@@H](O)CCN1C(=O)c1cccc2sc(C(F)(F)F)nc12,3
9,Cn1c2cn(-c3ccc(F)cc3)c(-c3ccccc3)c2c(=O)n1-c1ccccc1,6
10,COc1ccc(NC(=O)N2C[C@@H]3C[C@H](NS(=O)(=O)c4ccccc4)[C@H]2C3)c(C)c1,3
11,Cc1oc(-c2ccn[nH]2)cc1S(=O)(=O)Nc1cccc(Cl)c1,4
12,Cc1n[nH]c2ncc(NC(=O)c3ccc(CCC(F)(F)F)cc3)cc12,17
13,COc1ccnc(CN2CC[C@](C)(O)[C@H](O)C2)c1,6
14,O=C(OCc1cncs1)c1ccccc1,10
15,Nc1ncncc1C(=O)NCCc1c[nH]c2ccc(F)cc12,6
16,Clc1cc(CN2CC[C@@]3(CCCOC3)C2)ccc1OCCN1CCOCC1,11
17,CCc1nnc2c(S(=O)(=O)Nc3cc(F)cc(F)c3)cccn12,9
18,Cc1ccc(C)c(-c2nc(Cn3c(=O)c4c(C)cc(C)nc4n(C)c3=O)c(C)o2)c1,3
19,CCc1nnc2ccc(S(=O)(=O)N(CC#N)c3ccccc3)cn12,-16
20,O=C(CN1CCN(Cc2cccc(Cl)c2)C1=O)N1CCN(c2ccccc2)CC1,4
21,c1ncc(N2CCN3CCC[C@H]3C2)nc1OCC1CCCC1,-16
22,CC1CN(C)C(C)c2c1oc1ccc(N)cc21 (stereo not given),-17
23,COc1ccc(NC(=O)N2CC[C@H](CC(=O)NCc3ccccc3)C2)cc1OC,-11
24,CC(=Cc1cn(C(C)(C)C)nn1)c1nc(C)c(C#N)c(=O)[nH]1,10
25,CCCCC(=O)N1CCc2[nH]nc(C(=O)NCCc3ccc(OC)cc3)c2C1,2
26,Cc1cn(Cc2ncc(C(F)(F)F)cc2Cl)c(=O)[nH]c1=O,-18
27,CC(C)C(=O)N1N=C(C(C)C)C[C@]1(O)C(F)(F)F,13

row,SMILES,% Inhibition [%]
1,N#Cc1c(NC(=O)Nc2cn3ccccc3c2C#N)cn2ccccc12,35
2,CC1(C)C(=O)NCCN1C(=O)c1ccc2nccnc2c1,9
3,Clc1cc(CNCCc2ccccc2)ccc1OCc1ccccc1,3
4,COc1ccc(-c2cc3n(n2)C[C@@](C)(C(=O)NCc2ccccc2)N(Cc2ccc4c(c2)OCO4)C3=O)cc1,39
5,c1ccc2cc(-c3ccc4ccccc4n3)ccc2c1,16
6,CCc1cccc(NC(=O)Cn2ccc3ccc(-c4nnc(C)o4)cc32)c1,89
7,CCCn1nc(-n2cnnc2)c(NS(=O)(=O)c2ccc(Br)cc2)c1C,11
8,COc1cccc2c(N3CC[C@]4(CNC(=O)C4)C3)nccc12,2
9,O=C(Nc1cccc(C(F)(F)F)c1)C(Oc1ccccc1)Oc1ccccc1,-19
10,CCOc1ccc2ccccc2c1C(=O)Nc1cc(C)nn1-c1nc2c(c(=O)[nH]1)CCC2,91
11,CCC(C)(C)N(C)C(=O)c1ccccc1Cl,-1
12,COc1ccc(CC2C(O)C(Cc3ccc(OC)cc3)C3CCC2N3C)cc1 (stereo not given),6
13,CCOc1cc(C(=O)Nc2ccc3nc4c(c(Nc5ccc(OC)c(OC)c5)c3c2)CCCC4)cc(OCC)c1OCC,103
14,COc1ccc(N2CCN(Cc3cc(-c4ccc(Cl)cc4)no3)CC2)cc1,-19
15,Cc1nc2cccnc2n1-c1cc(C(=O)NCC[C@H](C)N2CCCC2)ccc1Cl,8
16,Clc1ccc(COc2ccc(CNC3CCCCC3)cc2Br)cc1,-12
17,COCCOC(=O)c1cc(C(F)(F)F)cc(C(=O)OCCOC)n1,11
18,O=C(Cc1ccc(F)cc1)N[C@H](c1ccccc1)C1CC1,2
19,CCn1cc(C#N)c(=O)c2cc(F)c(N3CCN(Cc4ccccc4)CC3)cc21,78
20,CC(C)c1ccc2ncnc(N[C@H]3CCc4[nH]cnc4C3)c2c1,101
21,COc1ccc([C@H](C(=O)Nc2ccc(N(C)C)cc2)N(Cc2ccccc2)C(=O)Cc2ccccc2)cc1OC,-14
22,CN(C)c1ccc(NN=C2N=NN=N2)cc1,3
23,Cc1c(C(=O)Nc2cccc(S(=O)(=O)NC3CC3)c2)cnn1C,12
24,CS(=O)(=O)CC1(CC(=O)N[C@H](c2ccccc2)C2CCC2)CC1,11
25,Cc1nscc1C(=O)Nc1cccc(OCCN2CCCC2)c1,-15
26,O=C(Cc1cccc2ccccc12)NC(C1CC1)C1CC1,-12
27,O=C(CCOCC(F)(F)F)Nc1ccc2c(c1)C(=O)NC2,-5

row,SMILES,% Inhibition [%]
1,CC(C)c1nnc(CNc2ccc(C#N)cc2)o1,8
2,CN(C)c1ccc(C(=O)N2CC[C@H]3NC(=O)N(Cc4ccccc4)C(=O)[C@H]32)cc1,-5
3,Cc1ccc(S(=O)(=O)N2CC(C)N(C(=O)N3CCOCC3)C2C)cc1 (stereo not given),14
4,COCCN(CC1CN(Cc2ccccc2OC)CC1c1ccccc1OC)C(=O)COC (stereo not given),0
5,O=c1c2cc(F)c(F)cc2ncn1C[C@@H](O)CC1CCCC1,9
6,Brc1cnn(Cc2cnc(NC3C4CCOC4C34CCC4)s2)c1 (stereo not given),4
7,O=C(Nc1ccccc1Cl)Nc1cccc2c(-c3ccccc3)c(C(=O)N3CCOCC3)[nH]c12,12
8,Cc1[nH]n(-c2nc(C(F)(F)F)cc(=O)[nH]2)c(=O)c1CCO,-9
9,CC[C@@H](CO)NCc1cccc(OC)c1OCC(=O)NC(C)(C)C,-12
10,Cc1cccc(C)c1OCC(C)NC(=O)N1CCCC(CS(C)(=O)=O)C1 (stereo not given),-20
11,O=C(Nc1nncs1)NC(C1CC1)C1CC1,5
12,C=C1C(C)C2C(Cc3c[nH]c4ccccc34)NC(=O)C23C(=O)CC(O)C(O)CC(C)C/C=C/C3C1O (stereo not given),65
13,O=C1C[C@@H](C(=O)N2CCC3(CCCCC3)C2)CCN1,10
14,COc1ccc(S(=O)(=O)N2CCC(c3cc(N)on3)CC2)cc1Cl,40
15,COc1ccccc1CC(=O)NC[C@H](C)O,14
16,CCc1c[nH]c(CNC(=O)C2(C(=O)NC3CC3)CCC2)n1,7
17,CCCOc1ccc(CNC(=O)CCn2ccn3nc(-c4ccc(C)c(C)c4)cc3c2=O)cc1,5
18,CNC(=O)C(=O)Nc1ccccc1C(F)(F)F,9
19,O=C(COC(F)F)N1CCc2ccncc21,-8
20,Nc1c(-c2nc3ccccc3[nH]2)c2nc3ccccc3nc2n1Cc1ccccc1F,62
21,C[C@@]12CO[C@@H](COc3ccccc3)O[C@@H]1CC[C@]1(C)C2CC[C@@H](O)[C@H]1CC(=O)N1CCC[C@H]1CO (stereo not given in full),6
22,CCc1ccc(CN2CCN(Cc3cccc(Oc4ccccc4)c3)CC2)cc1,8
23,CCn1cc(Cl)c(C(=O)N(C2CCCCC2)C2CCCCC2)n1,10
24,CC(C)N(C)S(=O)(=O)Nc1ccc(Br)cc1O,9
25,Oc1ccccc1-c1cnc(C(F)(F)F)s1,90
26,O=C(Cc1nnc2ccc(C(=O)Nc3ccccc3)cn12)Nc1ccc(F)cc1,8
27,C[C@H]1CCN(c2nc(-c3ccccn3)nc3c2CCC3)C1,93

row,SMILES,% Inhibition [%]
1,CC[C@H](O)CN1CCC(Nc2ncnc3cc(Cl)ccc23)CC1,75
2,O=C1C2C3C=CC(C3=C3CCCCC3)C2C(=O)N1c1cccc(Cl)c1 (stereo not given),15
3,O=C(COc1ccccc1)Nc1ccc2c(c1)C(O)=Nc1cccnc1O2,64
4,COc1cccc(-c2cc(C(=O)N3CCCN(C(=O)c4cc(-c5cccc(OC)c5)nc5ccccc45)CC3)c3ccccc3n2)c1,-26
5,CCCC1(CNC(=O)Nc2nc(CS(C)(=O)=O)no2)CC1,6
6,COc1cccc(S(=O)(=O)N2CCCN(Cc3ccncc3)[C@H](c3ccccc3)CC(=O)NCC2)c1,86
7,C[C@H](c1ccccc1)N1C(=O)[C@@H]2CN(C(=O)CC(C)(C)C)CCN2C1=O,-13
8,CC(C)(c1ccc(F)cc1)C1(NC(=O)CCc2nccs2)CC1,-12
9,Cc1ccc(NC(=O)Cn2c(C)nc3c(-c4ccccn4)nsc3c2=O)c(C)c1,12
10,CN(C(=O)C1CC=CC1)c1ccc(NC(=O)C2CC=CC2)cc1Cl,-13
11,O=C(Cc1c[nH]c2ccccc12)N1CCc2ccccc2C1,-17
12,CC(=O)c1ccc(C(C)(C)C)cc1NC(=O)C(C)C,8
13,COC1CCCCC1NC(=O)c1ccc(-c2noc(C(F)(F)F)n2)cc1 (stereo not given),8
14,COc1ccc2c(c1)CCN2S(=O)(=O)c1ccc2c(c1)OCCO2,-4
15,CCOc1cc(CNCCCn2ccnc2)ccc1OCc1ccccc1,23
16,Cc1ccnc(Nc2ccc(N3CCNCC3)nn2)c1,65
17,CCOc1c(CNC(C)(C)CC(C)(C)C)cccc1OC,5
18,CCc1cccc(NC(=O)C2CCN(c3c(C)n(-c4ccccc4)c(=O)n(CC(C)C)c3=O)CC2)c1,5
19,Cc1nn(Cc2cccc(F)c2)c(C)c1NC(=O)c1cccc(COc2ccc(Br)cc2)c1,16
20,CCC(=O)OC1(C#CCOc2ccc(OC)cc2)CCN(C)CC1,9
21,CN(Cc1nnc2n1CCC2)C(=O)Cc1cccs1,9
22,COc1ccc(Cl)cc1C(=O)N(C1CCOCC1)[C@H]1CCCN(S(C)(=O)=O)C1,-12
23,CN1CCC(=O)Nc2cc(C(=O)NCCS(=O)(=O)NCC3CCC3)ccc21,6
24,CCn1c(C)c(C)c2cc(C(=O)Nc3cccc(S(=O)(=O)N4CCOCC4)c3)ccc21,4
